We go through 23 molecules from PubChem BioAssay AID2803 (The Scripps Research Institute Molecular Screening Center, 2010).

The whole screen tested about 2,000 compounds, of which about 1,300 (65%) were called active. So high a share suggests a set chosen from earlier hits. Not all results are given here. Values without a mark were called inactive. Rule as the data show it: active = inhibition above about 43%; inactive = the rest.

Prolyl endopeptidase-like (Homo sapiens), sequence (Q4J6C6 whole entry, looked up): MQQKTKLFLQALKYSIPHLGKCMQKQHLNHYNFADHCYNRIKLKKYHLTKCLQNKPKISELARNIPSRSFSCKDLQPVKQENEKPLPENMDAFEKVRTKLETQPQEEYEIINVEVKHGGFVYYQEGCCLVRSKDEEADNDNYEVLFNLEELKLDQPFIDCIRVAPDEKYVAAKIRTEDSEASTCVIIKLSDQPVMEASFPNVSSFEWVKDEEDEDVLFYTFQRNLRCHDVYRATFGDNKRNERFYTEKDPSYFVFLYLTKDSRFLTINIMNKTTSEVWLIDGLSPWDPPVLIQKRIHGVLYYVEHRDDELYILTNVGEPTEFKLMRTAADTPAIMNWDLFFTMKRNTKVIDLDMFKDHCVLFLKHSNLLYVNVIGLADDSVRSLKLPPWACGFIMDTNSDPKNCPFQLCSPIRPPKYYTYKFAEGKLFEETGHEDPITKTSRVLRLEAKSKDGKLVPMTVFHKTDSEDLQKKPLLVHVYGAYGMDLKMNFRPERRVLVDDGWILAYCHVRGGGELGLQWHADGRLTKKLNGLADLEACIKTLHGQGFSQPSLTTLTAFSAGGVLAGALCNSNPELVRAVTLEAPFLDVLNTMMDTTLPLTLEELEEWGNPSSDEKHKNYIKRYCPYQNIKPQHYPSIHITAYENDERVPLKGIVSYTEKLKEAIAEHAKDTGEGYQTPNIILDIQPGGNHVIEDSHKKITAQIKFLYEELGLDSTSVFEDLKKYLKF

This assay has as its target Prolyl endopeptidase-like (Homo sapiens) (UniProt Q4J6C6). Put plainly: human PREPL enzyme inhibitors, confirmation, biochemical, fluorescence polarization (AID 2803).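 Also: 0% = protein with DMSO and 100% = wells lacking protein.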 To be noted: recombinant PREPL, fluorescence polarization activity probe; at 5.96 µM; hits give high values. In general terms: Polarisation of emitted light reports the rotation of a fluorescent probe.
As for `O=C(OCC(=O)N1CCN(c2ccccc2)CC1)c1ccc([N+](=O)[O-])s1`, the inhibition (usually the change of the read-out against control, counted positive when it falls) was 22.6%. Then `Cc1ccc(NS(=O)(=O)c2ccc(N/N=C/c3ccccc3OCC(=O)O)c([N+](=O)[O-])c2)c(C)c1`, with 46.4% (active); and `Cc1ccccc1OCC(=O)Nc1ccc(N2CCN(C(=O)C(C)C)CC2)c(Cl)c1`, with 42.7%; and `Cc1ccc(Nc2ccccc2N)cc1`, with 32.1%. Then `Cc1ccc(OCC(=O)Nc2ccc(N3CCN(C(=O)c4ccco4)CC3)cc2)c(C)c1`, with 52.6% (active); and `CN1CCN(c2ccc(NC(=O)COc3ccc(Cl)cc3Cl)cc2)CC1`, with 58% (active); and `O=C(NNc1c2ccccc2nc2ccccc12)c1cc2ccccc2cc1O`, with 23.9%. The value for `Cc1ccc(N2CCN(C3=NC(=O)/C(=C\c4cccs4)S3)CC2)cc1` was 44.4% (active); that for `COc1cc2c(cc1O)[C@H](Cc1ccc(Oc3cc(C[C@@H]4NCCc5cc(OC)c(O)cc54)ccc3O)cc1)NCC2` was 37.1%. `O=C1c2ccccc2C(=O)c2c1cccc2N1CCN(C/C=C/c2ccccc2)CC1`: the inhibition was 80.7% (active).

On to `Oc1ccc2ccccc2c1N=Nc1nccs1`, for which the inhibition is 40.4%.

Consider `O=C1N=C(N2CCc3ccccc3C2)S/C1=C\c1ccc(O)cc1`, for which the inhibition is 48.4% (active).

For `CC1CCN(C(=O)c2ccc3c(c2)NC(=O)CN3)CC1`, the inhibition was 12.2%. The value for `COC(=O)Cc1nc2ccccc2[nH]1` was 7.22%; that for `Nc1ccc(Nc2ccccc2)cc1` was 29.3%; that for `CCN1C(=O)/C(=C\N2CCN(c3ccccc3)CC2)SC1=S` was 54.7% (active). Then `CC[C@@H](C)[C@@H]1CN([C@@H](C)CN2CCC[C@H]2CN2C(N)=NC[C@H]2C(C)C)C(=N)N1CCc1ccc(Cl)c(Cl)c1`, with 66.1% (active). The value for `COc1ccc2cc(C(=O)C3CCCN(C(=O)c4sc(C)nc4C)C3)ccc2c1` (stereo not drawn) was 31.8%; that for `CC(C)CCNc1nc(N2CCCC2)c2c(c1C#N)CCN(C)C2` was 49% (active); that for `CC(C)(C)Nc1nc(-c2ccccn2)nc2ccccc12` was 62.5% (active). With `O=C(c1cc(C(=O)N2CCN(c3ccc(F)cc3)CC2)cc([N+](=O)[O-])c1)N1CCN(c2ccc(F)cc2)CC1`, the inhibition was 47.8% (active). Then `Oc1c(CN2CCCC2)cc(COCc2ccccc2)c2cccnc12`, with 69.6% (active); and `O=C(NCc1ccccn1)c1ccc2nc(-c3ccco3)c(-c3ccco3)nc2c1`, with 39.2%.
